Shown are actives, neighbours in structure and some others; about 7.5% of the full set was active somewhere.
ELG1 genotoxic: induces genotoxicity in HEK293T cells with luciferase-tagged ELG1 | Potency, µM (titrated, usually from 46 µM), for inactives: top-dose activity change, positive = activation, most hits filed as activators | 330,000 compounds, 1.3% hits | HEK293T ELG1-luciferase reporter, luminescence, 16 h | AID 504466; also: % of control where 0% means no effect; nearly all actives have a fitted effect of over 60% in size
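Cells (2,000/well) expressing the ELG1-luciferase fusion are dosed by pin tool and kept 16 hr at 37 °C, 5% CO2. Signal comes from ONE-Glo luciferase reagent after 30 min at room temperature.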
NPC1 prom act: activates the NPC1 promoter | Huh7 NPC1 promoter luciferase reporter, 24 h | Potency, µM (highest dose often 9.22 µM), inactives show top-dose activation, actives largely listed as activators | 320,000 compounds, 2.4% hits | AID 485313; also: % of control where 0% means no effect; nearly all actives have a fitted effect of over 60% in size
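Stably transfected Huh7 (NPC1 promoter→luciferase), 1500 cells/well in Opti-MEM + 10% FBS, 2 h settle, then compound 24 h at 37 °C. Luminescence after 10 min with Amplite reagent.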
FLuc counter: firefly luciferase modulation, counter-screen for miR-21 project; purified FLuc, Km substrates, luminescence inhibition; Potency, µM (highest dose often 57.5 µM), for inactives: at the highest dose activity change, negative = inhibition, hits mostly inhibitors; 360,000 compounds, 6.9% hits;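 also: plate controls were vehicle for no effect and reference inhibitor for full effect; nearly all actives have a fitted effect of over 55% in size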
Target sequence (P08659 whole entry, looked up): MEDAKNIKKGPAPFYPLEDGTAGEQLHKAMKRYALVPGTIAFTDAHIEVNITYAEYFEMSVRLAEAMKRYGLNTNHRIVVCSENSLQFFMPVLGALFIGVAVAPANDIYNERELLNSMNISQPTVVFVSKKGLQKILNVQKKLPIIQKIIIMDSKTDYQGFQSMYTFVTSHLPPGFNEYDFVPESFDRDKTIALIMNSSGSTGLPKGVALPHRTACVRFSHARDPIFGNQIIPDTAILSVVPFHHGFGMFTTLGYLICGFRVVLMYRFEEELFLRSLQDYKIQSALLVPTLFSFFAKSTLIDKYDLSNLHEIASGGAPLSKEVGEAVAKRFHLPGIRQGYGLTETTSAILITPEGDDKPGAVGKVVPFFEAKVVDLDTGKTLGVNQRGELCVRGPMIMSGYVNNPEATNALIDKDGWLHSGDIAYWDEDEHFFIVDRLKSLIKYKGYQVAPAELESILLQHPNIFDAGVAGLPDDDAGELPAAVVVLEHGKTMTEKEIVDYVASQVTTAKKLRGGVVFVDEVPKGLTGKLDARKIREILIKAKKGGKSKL
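Biochemical qHTS of compounds, final roughly 60 µM downward over six points, against 10 nM purified firefly luciferase using Km concentrations of substrates (10 uM D-luciferin, 10 uM ATP) in Tris acetate pH 7.5 buffer; luminescence output.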
SMN2 splice enh: SMN2 splice variant enhancement | AID 1458 | Potency, µM (doses to about 46.1 µM), for the others: at the highest dose activity change, positive = activation, hits mostly activators | HEK293 SMN2-luciferase splicing reporter, luminescence, 30-36 h | 210,000 compounds, 2.8% hits; also: % of control where 0% means no effect; nearly all actives have a fitted effect of over 55% in size
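HEK293 cells carry an SMN2 […]–luciferase reporter in which exon 7 inclusion puts luciferase in frame. Cells were plated 10-12 h before compound addition, then incubated 30-36 h at 37C. ONE-Glo luminescence was read; sodium butyrate at 4.5 mM final served as control.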
Rab9 prom act: activators of Rab9 promoter; Huh7 Rab9 promoter-luciferase reporter, luminescence, 24 h; Potency, µM (highest dose often 9.22 µM), for the others: at the highest dose activation, negative = inhibition, hits mostly activators; 320,000 compounds, 2.8% hits; AID 485297; also: % of control where 0% means no effect; nearly all actives have a fitted effect of over 60% in size
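Cells were plated at 1500 per well in reduced-serum medium with 10% FBS and left 2 h. Compound in DMSO was then added for 24 h at 37 °C. Reporter signal was read by luminescence after 10 min with luciferase detection reagent.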
Numbers without * were called inactive; [ ] = another dose, or the depositor's remark. Calls follow the shape of the dose curve; as a rule, active = well fitted curve in the direction sought with a large enough effect; inconclusive = small, poorly fitted or top-dose-only effect, or another doubt; inactive = no such curve, though single readings can be large; an effect the other way counts as inactive or inconclusive. Potency is read from the fitted curve at half-maximal effect.

c1ccc(CN2CCN(c3ncccn3)CC2)cc1 was read as ELG1 genotoxic -1%, NPC1 prom act -4%, FLuc counter 2% and Rab9 prom act -5%.
O=C(NC1=NCCS1)c1ccc(Cl)cc1 was read as ELG1 genotoxic 10µM*, NPC1 prom act 1.6µM*, FLuc counter 11µM* and Rab9 prom act 2µM*.
Screening CC1(C)Oc2cc3oc(=O)ccc3cc2C[C@@H]1O returned ELG1 genotoxic 9%.
For O=C(NCCc1cccc(Cl)c1)c1ccc(OC2CCN(Cc3ccccn3)CC2)cc1 the results were ELG1 genotoxic inconclusive, NPC1 prom act inconclusive, FLuc counter 19µM* and Rab9 prom act 5%.
`COc1ccc2ccccc2c1/C=N\NC(=O)c1ccc(C)s1` gave ELG1 genotoxic 1%, NPC1 prom act 3%, FLuc counter 12µM* and Rab9 prom act -1%.
Screening Cc1cccc(-n2ncc3c(N(C)C4CCCCC4)ncnc32)c1 returned ELG1 genotoxic 0.46µM*, NPC1 prom act -11%, FLuc counter 0.17µM* and Rab9 prom act -8%.
Screening CNC(=O)COC(=O)/C=C/c1cn(-c2ccccc2)nc1-c1ccc2c(c1)OCCO2 returned ELG1 genotoxic -4%, NPC1 prom act -4%, FLuc counter -16%, SMN2 splice enh -32% and Rab9 prom act 18%.
`Fc1ccc(N=C2NN=C(c3cc(F)ccc3F)CS2)cc1` gave ELG1 genotoxic -3%, NPC1 prom act 11%, FLuc counter 24µM*, SMN2 splice enh 22µM* and Rab9 prom act inconclusive.
`COc1ccc(Cl)cc1NC(=O)CN(C)C(=O)CCCNC(=O)c1ccc(Cl)cc1` gave ELG1 genotoxic 1%, NPC1 prom act -1%, FLuc counter 13µM* and Rab9 prom act -4%.
Screening CN(C)c1ccc(Nc2ccc([N+](=O)[O-])cn2)cc1 returned ELG1 genotoxic inconclusive, NPC1 prom act 3.5µM*, FLuc counter inconclusive and Rab9 prom act inconclusive.
Screening COC(=O)c1ccc(C(NC(=O)OCc2ccccc2)/C(C)=C/[C@@H](C)C(=O)NCCO)cc1 (some centres not stated) returned SMN2 splice enh 7%.
For O=C(NCCOCCn1c(=O)oc2ccccc21)Nc1ccc(Cl)cc1 the results were FLuc counter -1% and SMN2 splice enh 1%.
`COc1ccc(OCC(=O)c2c[nH]c3ccccc23)cc1` gave ELG1 genotoxic 18%, NPC1 prom act inconclusive, FLuc counter 3.8µM*, SMN2 splice enh 26% and Rab9 prom act inconclusive.
Screening CN(C)CCNC(=O)C1CCN(c2ncnc3c2nc2n3CCCCC2)CC1 returned FLuc counter -4%.
Screening CCCc1cc(=O)[nH]c(Nc2cc(Cl)ccc2OC)n1 returned FLuc counter -3% and SMN2 splice enh -4%.
O=C(Nc1ccccc1C(=O)N1CCOCC1)c1noc2c1CCCC2 was read as ELG1 genotoxic 0%, NPC1 prom act 3%, FLuc counter 0%, SMN2 splice enh 9% and Rab9 prom act -3%.
`O=C(CC(SCCO)c1ccc2c(c1)OCO2)c1cccs1` (configuration not stated) gave ELG1 genotoxic inconclusive, NPC1 prom act inconclusive, FLuc counter 13µM*, SMN2 splice enh 24% and Rab9 prom act 4µM*.
S=C(NCCc1cccc(Cl)c1)NC1CCCCC1 was read as ELG1 genotoxic inconclusive, NPC1 prom act 3.5µM*, FLuc counter 19µM* and Rab9 prom act 2.8µM*.
C(=N\c1nc2ccccc2[nH]1)/c1cccs1 was read as ELG1 genotoxic 1%, NPC1 prom act -4%, FLuc counter 1.1µM*, SMN2 splice enh 0% and Rab9 prom act 0%.
`N#Cc1ccccc1CSc1nnc(-c2ccc(Br)cc2)o1` gave FLuc counter 1.2µM* and SMN2 splice enh inconclusive.
`COc1ccc(CNC(=O)c2cc3oc4ccccc4c3n2C)cc1OC` gave FLuc counter -12% and SMN2 splice enh inconclusive.
Screening O=C1c2ccccc2CCCC12N=NCC2c1cccc2ccccc12 (configuration not stated) returned ELG1 genotoxic -6%, NPC1 prom act -5%, FLuc counter -1%, SMN2 splice enh -29% and Rab9 prom act 1%.
COc1ccc(-c2coc3cc(OC(C)=O)cc(OC(C)=O)c3c2=O)cc1 was read as SMN2 splice enh 8.9µM*.
For c1ccc(-c2csc(-n3cccn3)n2)cc1 the results were ELG1 genotoxic 2%, NPC1 prom act 19%, FLuc counter 27µM*, SMN2 splice enh 1% and Rab9 prom act 23%.
Screening Cc1nnsc1C(=O)Nc1ccc(S(=O)(=O)N2CCCC(C)C2)cc1 (configuration not stated) returned ELG1 genotoxic 0%, NPC1 prom act -2%, FLuc counter 7% and Rab9 prom act -1%.
For CN(CCOc1ccccc1)C(=O)C1CCC(=O)N(CCCN2CCCC2=O)C1 (configuration not stated) the results were ELG1 genotoxic 6%, NPC1 prom act -4%, FLuc counter -1% and Rab9 prom act 3%.
Cc1ccc(-c2nc3ccccc3n3nnnc23)cc1 was read as ELG1 genotoxic inconclusive, NPC1 prom act 2%, FLuc counter -16%, SMN2 splice enh 13µM* and Rab9 prom act 1%.
N#C/C(=C/c1ccc(N2CCCCC2)o1)c1cccc(F)c1 was read as ELG1 genotoxic 3.7µM*, NPC1 prom act -2%, FLuc counter 2.1µM*, SMN2 splice enh 22% and Rab9 prom act 6%.
For Cc1nc2sc(C(=O)c3ccccc3)c(N)c2c(C)c1C the results were ELG1 genotoxic 11%, NPC1 prom act 9%, FLuc counter inconclusive, SMN2 splice enh 1% and Rab9 prom act 29%.
For Cc1ccc(-c2ccc(SCC(=O)N3CCCc4ccccc43)nn2)cc1 the results were ELG1 genotoxic 3%, NPC1 prom act 7%, FLuc counter 8.5µM*, SMN2 splice enh 17% and Rab9 prom act 8%.
Screening O=C(Oc1ccc(Oc2ccccc2)cc1)N1CCC(O)CC1 returned ELG1 genotoxic inconclusive, NPC1 prom act inconclusive, FLuc counter 17µM* and Rab9 prom act inconclusive.
Screening Cc1ccc(C)c(NC(=O)c2c(Cl)nc3ccccn23)c1 returned ELG1 genotoxic -10%, NPC1 prom act -4%, FLuc counter 2%, SMN2 splice enh -8% and Rab9 prom act 5%.
CC(OC(=O)c1ccco1)C(=O)Nc1ncc(Cl)cc1Cl (configuration not stated) was read as ELG1 genotoxic -2%, NPC1 prom act -3%, FLuc counter -2% and Rab9 prom act -6%.
For CCCCN(CC)CCCNC(=O)c1c(C)oc2ncnc(N3CCOCC3)c12 the results were FLuc counter -4%.

Assay outcomes (PubChem BioAssay)
